What all share (experiment): DAPPL (digital affinity profiling via proximity ligation, sequencing); 10 mM Tris-HCl pH 7.5, 50 mM NaCl, 1 mM DTT, 4% glycerol, room temperature, 30 min; GST-TFs on glutathione beads, 16-mer random dsDNA library, 0.1% formaldehyde crosslink after washing; high values mean tight binding
What all share (details): protein: recombinant; tags: N-terminal GST; dsDNA, one strand shown

The target of experiment [1] is T1, FLI1 (Homo sapiens, UniProt Q01543 1-452).
T1 sequence: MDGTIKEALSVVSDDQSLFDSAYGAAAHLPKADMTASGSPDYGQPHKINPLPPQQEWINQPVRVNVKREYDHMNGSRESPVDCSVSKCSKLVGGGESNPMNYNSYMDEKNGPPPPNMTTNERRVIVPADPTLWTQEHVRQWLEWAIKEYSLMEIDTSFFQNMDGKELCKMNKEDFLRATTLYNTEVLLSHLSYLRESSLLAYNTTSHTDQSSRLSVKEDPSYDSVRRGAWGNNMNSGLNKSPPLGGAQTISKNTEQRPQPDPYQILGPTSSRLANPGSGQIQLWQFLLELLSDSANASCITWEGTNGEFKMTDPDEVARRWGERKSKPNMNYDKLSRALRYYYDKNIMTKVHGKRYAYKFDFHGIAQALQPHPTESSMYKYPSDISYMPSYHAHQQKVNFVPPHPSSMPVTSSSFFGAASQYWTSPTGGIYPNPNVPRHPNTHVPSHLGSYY
In a few lines: (§1)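 Human transcription factors fused to GST were expressed in yeast, captured on glutathione beads, given DNA barcodes and pooled with a GST-only negative control. Pools were incubated with 200 nmole of a 16-mer random double-stranded DNA library in Tris/NaCl/DTT/glycerol buffer at room temperature for 30 min. They were then washed, crosslinked with 0.1% formaldehyde, proximity-ligated (BsaI/T4 ligase, 1 h, 37 °C), PCR-amplified and sequenced on an Illumina NextSeq500. Binding signal is each 6-mer's read frequency for a factor divided by its frequency for the GST control.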

Experiment [2] deals with T2, ELK1 (Homo sapiens, UniProt P19419 1-428).
T2 sequence: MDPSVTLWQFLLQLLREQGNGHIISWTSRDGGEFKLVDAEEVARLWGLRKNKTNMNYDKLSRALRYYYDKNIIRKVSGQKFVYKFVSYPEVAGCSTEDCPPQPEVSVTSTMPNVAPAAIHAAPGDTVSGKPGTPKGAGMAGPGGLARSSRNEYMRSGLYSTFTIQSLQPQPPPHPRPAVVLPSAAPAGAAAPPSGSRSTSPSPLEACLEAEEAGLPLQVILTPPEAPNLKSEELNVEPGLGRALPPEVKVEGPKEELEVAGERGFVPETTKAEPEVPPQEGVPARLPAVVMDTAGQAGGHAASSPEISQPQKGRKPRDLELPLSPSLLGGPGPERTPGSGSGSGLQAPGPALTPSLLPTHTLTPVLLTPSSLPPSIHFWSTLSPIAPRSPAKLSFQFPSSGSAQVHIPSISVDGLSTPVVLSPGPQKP
The method, boiled down: as §1

Experiment [3] concerns the target T3, GABPA (Homo sapiens, UniProt Q06546 1-454).
T3 sequence: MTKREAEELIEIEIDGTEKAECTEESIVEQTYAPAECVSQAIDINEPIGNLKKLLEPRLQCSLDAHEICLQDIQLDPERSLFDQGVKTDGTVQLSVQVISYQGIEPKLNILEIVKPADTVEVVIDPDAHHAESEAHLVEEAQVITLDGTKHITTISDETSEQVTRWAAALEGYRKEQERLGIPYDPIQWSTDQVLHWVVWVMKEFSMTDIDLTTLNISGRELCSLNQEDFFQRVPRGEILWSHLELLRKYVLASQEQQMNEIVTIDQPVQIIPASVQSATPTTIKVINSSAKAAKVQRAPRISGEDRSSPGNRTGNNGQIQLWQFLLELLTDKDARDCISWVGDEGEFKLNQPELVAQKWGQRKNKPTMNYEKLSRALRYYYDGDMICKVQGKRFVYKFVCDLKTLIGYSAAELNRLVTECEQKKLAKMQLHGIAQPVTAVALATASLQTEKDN
The method, boiled down:
as §1

For experiment [4], the target named is T4, ERG (Homo sapiens, UniProt P11308 1-479).
T4 sequence: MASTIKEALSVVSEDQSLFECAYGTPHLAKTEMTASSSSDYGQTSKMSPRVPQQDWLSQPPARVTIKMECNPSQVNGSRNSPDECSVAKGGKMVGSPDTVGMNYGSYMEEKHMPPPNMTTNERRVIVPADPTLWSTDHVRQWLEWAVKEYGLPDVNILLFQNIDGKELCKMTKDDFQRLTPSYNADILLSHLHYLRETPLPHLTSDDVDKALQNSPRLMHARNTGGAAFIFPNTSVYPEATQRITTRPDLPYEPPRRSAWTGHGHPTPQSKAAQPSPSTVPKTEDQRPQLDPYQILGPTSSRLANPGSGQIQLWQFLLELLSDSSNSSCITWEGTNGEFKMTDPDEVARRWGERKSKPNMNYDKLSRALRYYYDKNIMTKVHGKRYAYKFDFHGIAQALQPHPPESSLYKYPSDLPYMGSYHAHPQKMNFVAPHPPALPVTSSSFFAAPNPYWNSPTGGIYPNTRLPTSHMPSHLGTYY
The method, boiled down:
as §1

Experiment [5] addresses ELF1 (Homo sapiens, UniProt P32519 1-619). The method, boiled down:
as §1

For experiment [6], the target named is T5, EHF (Homo sapiens, UniProt Q9NZC4 1-300).
T5 sequence: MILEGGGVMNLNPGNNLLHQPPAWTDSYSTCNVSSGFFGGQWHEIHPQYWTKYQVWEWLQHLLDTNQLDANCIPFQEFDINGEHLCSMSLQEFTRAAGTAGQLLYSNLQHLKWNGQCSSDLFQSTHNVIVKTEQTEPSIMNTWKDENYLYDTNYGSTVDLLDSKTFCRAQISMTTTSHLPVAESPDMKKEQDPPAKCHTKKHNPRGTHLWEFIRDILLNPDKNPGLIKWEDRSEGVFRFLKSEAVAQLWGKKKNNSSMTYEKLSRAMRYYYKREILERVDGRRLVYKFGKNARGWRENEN
In a few lines:
as §1

Experiment [7] deals with SPI1 (Homo sapiens, UniProt P17947 1-270). The method, boiled down:
as §1

The target in experiment [8] is SPIB (Homo sapiens, UniProt Q01892 1-262). In a few lines: as §1
Experiment [9] concerns the target T6, ELK3 (Homo sapiens, UniProt P41970 1-407).
T6 sequence: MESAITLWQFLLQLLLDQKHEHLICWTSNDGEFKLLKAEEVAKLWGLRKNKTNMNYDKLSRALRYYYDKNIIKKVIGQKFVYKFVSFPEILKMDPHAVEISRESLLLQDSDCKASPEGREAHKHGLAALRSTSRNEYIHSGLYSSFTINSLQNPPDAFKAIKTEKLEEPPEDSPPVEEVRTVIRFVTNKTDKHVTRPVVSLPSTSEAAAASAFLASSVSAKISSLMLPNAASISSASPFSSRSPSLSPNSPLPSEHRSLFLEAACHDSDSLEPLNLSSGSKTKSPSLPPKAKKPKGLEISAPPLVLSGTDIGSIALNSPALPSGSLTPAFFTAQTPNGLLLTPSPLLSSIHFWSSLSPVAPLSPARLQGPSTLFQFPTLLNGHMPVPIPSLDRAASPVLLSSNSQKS
In a few lines: as §1

Chain of ELF1 (P32519 whole entry): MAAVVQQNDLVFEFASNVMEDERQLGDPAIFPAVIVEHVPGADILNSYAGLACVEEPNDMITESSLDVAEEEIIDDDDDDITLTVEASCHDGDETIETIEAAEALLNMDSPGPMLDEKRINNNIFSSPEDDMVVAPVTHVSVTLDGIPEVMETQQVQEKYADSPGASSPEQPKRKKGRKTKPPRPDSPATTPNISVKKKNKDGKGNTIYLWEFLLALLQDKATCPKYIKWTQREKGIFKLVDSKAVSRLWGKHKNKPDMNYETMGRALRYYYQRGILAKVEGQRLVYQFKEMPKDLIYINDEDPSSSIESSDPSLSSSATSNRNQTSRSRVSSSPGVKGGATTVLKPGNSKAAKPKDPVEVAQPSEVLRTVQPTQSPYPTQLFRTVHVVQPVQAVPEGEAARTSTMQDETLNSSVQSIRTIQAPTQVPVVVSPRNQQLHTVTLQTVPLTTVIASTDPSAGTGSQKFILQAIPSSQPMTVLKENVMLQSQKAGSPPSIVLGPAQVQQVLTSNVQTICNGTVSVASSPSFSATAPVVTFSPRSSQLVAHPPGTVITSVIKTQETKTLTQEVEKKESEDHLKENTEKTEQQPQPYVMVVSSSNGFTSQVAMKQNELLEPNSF
Chain of SPIB (Q01892 whole entry): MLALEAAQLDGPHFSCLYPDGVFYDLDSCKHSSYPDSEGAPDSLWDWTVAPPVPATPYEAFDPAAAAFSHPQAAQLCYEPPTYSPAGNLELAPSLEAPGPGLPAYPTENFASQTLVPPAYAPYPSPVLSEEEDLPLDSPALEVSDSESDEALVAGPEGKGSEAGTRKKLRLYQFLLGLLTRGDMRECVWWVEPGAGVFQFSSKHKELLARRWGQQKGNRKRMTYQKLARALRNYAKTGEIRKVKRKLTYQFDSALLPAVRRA

Turning to GCGCTC, the binding signal is 1.26 fold enrichment (6-mer frequency, TF over GST control) in experiment [1]; 1.2 fold enrichment (6-mer frequency, TF over GST control) in [2]; 1.16 fold enrichment (6-mer frequency, TF over GST control) in experiment [3]; 1.15 fold enrichment (6-mer frequency, TF over GST control) in [4]; 1.12 fold enrichment (6-mer frequency, TF over GST control) in [5]; 1.09 fold enrichment (6-mer frequency, TF over GST control) in [6]. Besides, the binding signal in [7] was 1.13 fold enrichment (6-mer frequency, TF over GST control); in experiment [8], 1.18 fold enrichment (6-mer frequency, TF over GST control); in experiment [9], 1.15 fold enrichment (6-mer frequency, TF over GST control).
With TCAATT, the binding signal in experiment [1] was 1.09 fold enrichment (6-mer frequency, TF over GST control); in experiment [2], 1.06 fold enrichment (6-mer frequency, TF over GST control); in experiment [3], 1.19 fold enrichment (6-mer frequency, TF over GST control); in experiment [4], 1.16 fold enrichment (6-mer frequency, TF over GST control); in experiment [5] it was 1.16 fold enrichment (6-mer frequency, TF over GST control); in experiment [6], 1.12 fold enrichment (6-mer frequency, TF over GST control). The binding signal is 1.18 fold enrichment (6-mer frequency, TF over GST control) in experiment [7] and 1.29 fold enrichment (6-mer frequency, TF over GST control) in experiment [8].
Regarding TCGATG, the binding signal was 1.04 fold enrichment (6-mer frequency, TF over GST control) in experiment [1]; 1.14 fold enrichment (6-mer frequency, TF over GST control) in [2]; 1.12 fold enrichment (6-mer frequency, TF over GST control) in experiment [3]; 1.06 fold enrichment (6-mer frequency, TF over GST control) in [4]; 1.11 fold enrichment (6-mer frequency, TF over GST control) in experiment [5]; 1.09 fold enrichment (6-mer frequency, TF over GST control) in experiment [6]. Moreover, the binding signal in experiment [7] is 1.17 fold enrichment (6-mer frequency, TF over GST control); in [8], 1.06 fold enrichment (6-mer frequency, TF over GST control).
Regarding GAAAAA, the binding signal in experiment [1] was 1.07 fold enrichment (6-mer frequency, TF over GST control); in [2], 1.13 fold enrichment (6-mer frequency, TF over GST control); in experiment [3] it was 1.11 fold enrichment (6-mer frequency, TF over GST control); in [4] it was 1.14 fold enrichment (6-mer frequency, TF over GST control); in experiment [5], 1.1 fold enrichment (6-mer frequency, TF over GST control); in experiment [6] it was 1.2 fold enrichment (6-mer frequency, TF over GST control). Also, the binding signal in experiment [7] was 1.21 fold enrichment (6-mer frequency, TF over GST control); in [8], 1.18 fold enrichment (6-mer frequency, TF over GST control); in [9], 1.21 fold enrichment (6-mer frequency, TF over GST control).
In the case of CCCTCA, the binding signal in experiment [1] was 1.28 fold enrichment (6-mer frequency, TF over GST control); in experiment [2], 1.11 fold enrichment (6-mer frequency, TF over GST control); in [3], 1.18 fold enrichment (6-mer frequency, TF over GST control); in experiment [4] it was 1.16 fold enrichment (6-mer frequency, TF over GST control); in [5] it was 1.19 fold enrichment (6-mer frequency, TF over GST control); in [6], 1.1 fold enrichment (6-mer frequency, TF over GST control). Besides, the binding signal is 1.12 fold enrichment (6-mer frequency, TF over GST control) in experiment [7]; 1.25 fold enrichment (6-mer frequency, TF over GST control) in experiment [8]; 1.19 fold enrichment (6-mer frequency, TF over GST control) in [9].
For TTGCGT, the binding signal is 1.05 fold enrichment (6-mer frequency, TF over GST control) in [1]; 1.14 fold enrichment (6-mer frequency, TF over GST control) in experiment [2]; 1.12 fold enrichment (6-mer frequency, TF over GST control) in [3]; 1.03 fold enrichment (6-mer frequency, TF over GST control) in experiment [4]; 1.11 fold enrichment (6-mer frequency, TF over GST control) in [5]; 1.01 fold enrichment (6-mer frequency, TF over GST control) in [6]. In addition, the binding signal is 1.11 fold enrichment (6-mer frequency, TF over GST control) in experiment [7]; 1.11 fold enrichment (6-mer frequency, TF over GST control) in experiment [8]; 1.13 fold enrichment (6-mer frequency, TF over GST control) in experiment [9].
Regarding CCCTGT, the binding signal was 1.18 fold enrichment (6-mer frequency, TF over GST control) in experiment [1]; 1.02 fold enrichment (6-mer frequency, TF over GST control) in experiment [2]; 1.2 fold enrichment (6-mer frequency, TF over GST control) in [3]; 1.21 fold enrichment (6-mer frequency, TF over GST control) in experiment [4]; 1.17 fold enrichment (6-mer frequency, TF over GST control) in [5]; 1.09 fold enrichment (6-mer frequency, TF over GST control) in experiment [6]. Besides, the binding signal in [7] was 1.07 fold enrichment (6-mer frequency, TF over GST control); in experiment [8], 1.12 fold enrichment (6-mer frequency, TF over GST control).

Values taken from article PMC7862700, “An all-to-all approach to the identification of sequence-specific readers for epigenetic DNA modifications on cytosine”.
